Assay results reported in PubChem BioAssay (NCI).
Compounds without any hit were thinned out: in the full panel of roughly 83,000, 20% have a hit.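 Assay: single dose, 48 h. Readout: percent growth (0 = no net growth; negative = cell death). Active: <10.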 Unmarked numbers belong to inactive results. The source made the active and inactive calls.

System: SK-MEL-28 melanoma
Assay: NCI-60 one-dose screen, 48 h (100 = growth as untreated, 0 = no growth, -100 = all killed)
Conditions: 10 µM unless noted

Row | SMILES | growth
1 | Cn1cccc1/C=C1\C(=O)Nc2ccccc21 | 112%
2 | O=C1N[C@@H]2[C@@H](O)[C@@H](O)[C@H](O)C[C@H]2c2cc3c(c(O)c21)OCCO3 | -16.4% (active)
3 | Cc1ccc2[nH]c(-c3ccc(S(C)(=O)=O)cc3)c(/C=N/N=C(N)N)c2c1 | 71.2%
4 | CCOC(=O)c1c(C)nc2c(c1N)CC(=O)N2Cc1cc(OC)c(OC)c(OC)c1 | 73.6%
5 | COc1ccc2nc(SCC(=O)Nc3ccccc3C)[nH]c2c1 | 95.8%
6 | Cc1cc(C)cc(Nc2ccc([N+](=O)[O-])c(NCCN3CCOCC3)n2)c1 | 60.9%
7 | Cc1ccc(C)n1/C=C/n1c(C)ccc1C | 125%
8 | Oc1c(CN2CCCC2)cc(COCc2ccccc2)c2cccnc12 | 31%
9 | CCc1cccc(Sc2cc(C(=O)N3Cc4ccc(OCCN(C)C)cc4C3)ccc2O)c1 | 90.8%
10 | O=P(O)(O)OCC1OC(n2cnc3c(NCc4ccccc4)ncnc32)C(O)C1O (stereo unspecified) | 127%
11 | C=CCN=C(N)SCCCCCCSC(N)=NCC=C | 103%
12 | COc1ccc(Cn2cc(C(=O)N=Nc3c(O)[nH]c4c(Cl)cccc34)nn2)cc1 | 115%
13 | O=C(Nc1ccccc1)c1sc(-c2ccccc2)cc1O | 84.4%
14 | CS(=O)(=O)Nc1cc(-c2ccc3ncnc(Nc4ccc5c(cnn5Cc5cccnc5)c4)c3c2)cnc1Cl | 29.4%
15 | CC1(C)CC[C@]2(C(=O)O)CC[C@]3(C)C(=CC[C@@H]4[C@@]5(C)C[C@@H](Cc6cn([C@@H]7O[C@H](CO)[C@@H](O)[C@H](O)[C@H]7O)nn6)[C@H](O)C(C)(C)[C@@H]5CC[C@]43C)[C@@H]2C1 | 103%
16 | CCN1C(=O)N(CC)C2C1NN=c1s/c(=C\c3ccccc3Br)c(=O)n12 (stereo unspecified) | 57.4%
17 | Cc1ccc(Nc2nc(-c3ccc(F)cc3)c(C#N)c(=O)n2C)cc1 | 74.1%
18 | N#Cc1c(N2CCOCC2)nc(=S)[nH]c1-c1ccccc1 | 79.6%
19 | COc1cccc(/C=C/C(=O)c2cc3c(N)c(C(=O)Nc4ccccc4C)sc3nc2C)c1 | 70.9%
20 | COc1ccc(C2=NN(C(C)=O)C(c3ccc(Oc4ccnc5cc(Cl)ccc45)c(OC)c3)C2)cc1 (stereo unspecified) | 35.8%
21 | CCOC(=O)C/C(=N\Nc1cc(=O)[nH]c2ccc(Cl)cc12)C(=O)OCC | 103%
22 | COC(=O)C1=C(C)NC(C)=C(C(=O)OCC(C)C)C1c1ccccc1[N+](=O)[O-] (stereo unspecified) | 87.1%
23 | Cc1ccc(S(=O)(=O)n2cc(C3C(Cl)C(=O)N3c3ccc(N4CCOCC4=O)cc3)c3ccccc32)cc1 (stereo unspecified) | 69.3%
24 | CS(=O)(=O)Nc1cncc(-c2ccc3ncnc(Nc4ccc(F)c(Cl)c4)c3c2)c1 | 42.7%
25 | N=C(N)c1ccc(-c2ccc(-c3ccc(F)cc3)s2)s1 | 83.5%
26 | CCN(CC)c1ccc(/C=N/NC(=O)c2ccc(Nc3ccnc(C(F)(F)F)c3)cc2)c(O)c1 | 47.4%
